Test results taken from PubChem BioAssay (Tox21).
Records with an inconclusive call do not appear. Calls of active or inactive are those of the source. Calls come from the whole dose curve; as a rule, active = well fitted curve in the direction sought with a large enough effect in the repeat runs; inconclusive = weak or mixed curves; inactive = no such curve, though single readings can be large; an effect the other way counts as inactive or inconclusive.

Tests used:
[1] = qHTS RealTime-Glo MT Cell Viability Assay in HEK293 cells - 32 hour (AID 1224868); note: top concentration of the series differs between compounds; nearly all actives have a fitted effect of over 50% in size
Outline: (§1)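 Nonlytic real-time viability readout: viable cells convert prosubstrate to NanoLuc substrate, giving luminescence proportional to live cell number. HEK293, 600 cells/well, compound added after 5 h, continuous culture at 37 C.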

[2] = A CellTox Green Cytotoxicity Assay to monitor cytotoxicity in HEK293 cells - 0 hour (AID 1224869); note: nearly all actives have a fitted effect of over 50% in size
Outline: (§2)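 HEK293 cells, 600/well, were preincubated 5 hours and then exposed to compounds at 37 C for up to 40 hours. A cell-impermeant cyanine dye staining dead-cell DNA was read by fluorescence at 0, 8, 16, 24, 32 and 40 h time points.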

[3] = qHTS RealTime-Glo MT Cell Viability Assay in HepG2 cells - 40 hour (AID 1224870); note: nearly all actives have a fitted effect of over 50% in size
Outline: (§3)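 HepG2 cells mixed with RealTime-Glo MT reagents (NanoLuc plus cell-permeant prosubstrate) were seeded at 600 cells/well, incubated 5 h at 37 C/5% CO2, then pinned with compounds in DMSO; nonlytic luminescence tracked viability during 40 h treatment.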

[4] = A CellTox Green Cytotoxicity Assay to monitor cytotoxicity in HEK293 cells - 40 hour (AID 1224871); note: nearly all actives have a fitted effect of over 45% in size
Outline: as §2

[5] = qHTS RealTime-Glo MT Cell Viability Assay in HEK293 cells - 16 hour (AID 1224872); note: top concentration of the series differs between compounds; nearly all actives have a fitted effect of over 50% in size
Outline: as §1

[6] = qHTS RealTime-Glo MT Cell Viability Assay in HEK293 cells - 40 hour (AID 1224874); details: RealTime-Glo luminescence, stronger effect = lower value; note: nearly all actives have a fitted effect of over 50% in size
Outline: (§4)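 600 cells/well were plated with the nonlytic NanoLuc/prosubstrate reagent, pre-incubated 5 h, then given 23 nL of compound in DMSO. Incubation at 37 C for 40 h, with luminescence from viable-cell-reduced substrate read repeatedly from 0 h.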

[7] = A CellTox Green Cytotoxicity Assay to monitor cytotoxicity in HEK293 cells - 24 hour (AID 1224875); note: series mostly up to about 77 µM; nearly all actives have a fitted effect of over 45% in size
Outline: as §2

[8] = A CellTox Green Cytotoxicity Assay to monitor cytotoxicity in HepG2 cells - 16 hour (AID 1224876); note: nearly all actives have a fitted effect of over 45% in size
Outline: (§5)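 HepG2 cells, 600/well, preincubated 5 h with CellTox Green dye, then exposed to Tox21 compounds in DMSO at 37 C for up to 40 h. Dead-cell DNA fluorescence read at the indicated time point.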

[9] = qHTS RealTime-Glo MT Cell Viability Assay in HepG2 cells - 32 hour (AID 1224877); note: nearly all actives have a fitted effect of over 55% in size
Outline: (§6)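 Luminescence read-out: viable HepG2 cells reduce a prosubstrate to a NanoLuc substrate, giving a signal proportional to live cell number. Reads taken at 0, 8, 16, 24, 32 and 40 h of compound exposure at 37 C.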

[10] = A CellTox Green Cytotoxicity Assay to monitor cytotoxicity in HepG2 cells - 24 hour (AID 1224878); note: nearly all actives have a fitted effect of over 45% in size
Outline: as §5

[11] = A CellTox Green Cytotoxicity Assay to monitor cytotoxicity in HepG2 cells - 40 hour (AID 1224879); note: nearly all actives have a fitted effect of over 40% in size
Outline: as §5

[12] = qHTS RealTime-Glo MT Cell Viability Assay in HEK293 cells - 0 hour (AID 1224880)
Outline: as §4

[13] = A CellTox Green Cytotoxicity Assay to monitor cytotoxicity in HepG2 cells - 0 hour (AID 1224882); note: nearly all actives have a fitted effect of over 35% in size
Outline: as §5

[14] = A CellTox Green Cytotoxicity Assay to monitor cytotoxicity in HepG2 cells - 32 hour (AID 1224883); note: nearly all actives have a fitted effect of over 50% in size
Outline: as §5

[15] = A CellTox Green Cytotoxicity Assay to monitor cytotoxicity in HEK293 cells - 8 hour (AID 1224884); note: nearly all actives have a fitted effect of over 35% in size
Outline: as §2

[16] = qHTS RealTime-Glo MT Cell Viability Assay in HEK293 cells - 8 hour (AID 1224887)
Outline: as §4

[17] = A CellTox Green Cytotoxicity Assay to monitor cytotoxicity in HEK293 cells - 32 hour (AID 1224881); note: nearly all actives have a fitted effect of over 40% in size
Outline: as §2

[18] = qHTS RealTime-Glo MT Cell Viability Assay in HepG2 cells - 16 hour (AID 1224885); note: nearly all actives have a fitted effect of over 50% in size
Outline: as §6

[19] = qHTS RealTime-Glo MT Cell Viability Assay in HEK293 cells - 24 hour (AID 1224886)
Outline: as §1

[20] = qHTS RealTime-Glo MT Cell Viability Assay in HepG2 cells - 8 hour (AID 1224873); note: nearly all actives have a fitted effect of over 55% in size
Outline: as §3
% is set by controls: 0 for no effect and ±100 for the full control effect.

CCCCCC(CC)OC(=O)CCCOc1ccc(Cl)cc1Cl (stereo not given)
inactive: outcome [1] | outcome [2] | outcome [3] | Potency [4] | outcome [5] | max response [6] 2.48% | Potency [7] | Potency [8] | outcome [9] | Potency [10] | Potency [11] | Potency [12] | Potency [13] | Potency [14] | Potency [15] | outcome [16]

N#CC1(N)CCCCC1
inactive: outcome [1] | outcome [2] | outcome [3] | Potency [4] | outcome [5] | max response [6] 6.54% | Potency [7] | Potency [8] | outcome [9] | Potency [10] | Potency [11] | Potency [12] | Potency [17] | Potency [13] | Potency [14] | outcome [18] | outcome [19] | outcome [16]

CC(=O)OC1CCC(C(C)(C)C)CC1 (stereo not given)
inactive: outcome [1] | outcome [2] | outcome [3] | Potency [4] | outcome [5] | Potency [7] | Potency [8] | outcome [9] | Potency [10] | Potency [11] | Potency [12] | Potency [17] | Potency [13] | Potency [14] | Potency [15] | outcome [18] | outcome [19] | outcome [16]

C=C(C)C(=O)OCCOC1CC2CC1C1C=CCC21 (stereo not given)
inactive: outcome [1] | outcome [2] | outcome [3] | Potency [4] | outcome [5] | max response [6] 0.272% | Potency [7] | Potency [8] | outcome [9] | Potency [10] | Potency [11] | Potency [12] | Potency [17] | Potency [13] | Potency [14] | Potency [15] | outcome [18] | outcome [19] | outcome [16]

Cc1nc2ccc(Cl)cc2[nH]1
inactive: outcome [1] | outcome [2] | outcome [3] | Potency [4] | outcome [5] | outcome [20] | Potency [7] | Potency [8] | outcome [9] | Potency [10] | Potency [11] | Potency [12] | Potency [17] | Potency [13] | Potency [14] | Potency [15] | outcome [18] | outcome [19] | outcome [16]

CCOC(=O)[C@H](CCc1ccccc1)N[C@H]1CS[C@H](c2cccs2)CN(CC(=O)O)C1=O
inactive: outcome [1] | outcome [2] | outcome [3] | Potency [4] | outcome [5] | outcome [20] | Potency [7] | Potency [8] | outcome [9] | Potency [10] | Potency [12] | Potency [17] | Potency [14] | Potency [15] | outcome [18] | outcome [19] | outcome [16]

O=C(O)P(=O)(O)O
inactive: outcome [1] | outcome [2] | outcome [3] | Potency [4] | outcome [5] | outcome [20] | Potency [7] | Potency [8] | outcome [9] | Potency [10] | Potency [11] | Potency [12] | Potency [13] | Potency [14] | Potency [15] | outcome [18] | outcome [16]

N#Cc1ccccc1C#N
inactive: outcome [1] | outcome [2] | outcome [3] | Potency [4] | outcome [5] | outcome [20] | Potency [7] | Potency [8] | outcome [9] | Potency [10] | Potency [11] | Potency [12] | Potency [17] | Potency [13] | Potency [14] | Potency [15] | outcome [18] | outcome [19] | outcome [16]

CC1=C(O)C(=O)CO1
inactive: outcome [1] | outcome [2] | outcome [3] | Potency [4] | outcome [5] | outcome [20] | Potency [7] | Potency [8] | outcome [9] | Potency [10] | Potency [11] | Potency [12] | Potency [17] | Potency [13] | Potency [15] | outcome [18] | outcome [19] | outcome [16]

CCCCCCCCCCCC(C)=O
inactive: outcome [1] | outcome [2] | outcome [3] | Potency [4] | outcome [5] | max response [6] 0.63% | Potency [7] | Potency [8] | outcome [9] | Potency [10] | Potency [11] | Potency [12] | Potency [13] | Potency [14] | Potency [15] | outcome [18] | outcome [16]

CCC(=O)OCCOc1ccccc1
inactive: outcome [1] | outcome [2] | outcome [3] | Potency [4] | outcome [5] | max response [6] 5.48% | Potency [7] | Potency [8] | outcome [9] | Potency [10] | Potency [11] | Potency [12] | Potency [17] | Potency [14] | Potency [15] | outcome [18] | outcome [16]

CC(=O)c1ccc(O)c(C(N)=O)c1
inactive: outcome [1] | outcome [2] | outcome [3] | Potency [4] | outcome [5] | max response [6] 2.03% | Potency [7] | Potency [8] | outcome [9] | Potency [10] | Potency [11] | Potency [12] | Potency [17] | Potency [13] | Potency [15] | outcome [18] | outcome [19] | outcome [16]

CCCCC(CC)CCC(CC(C)C)OS(=O)(=O)O (stereo not given)
inactive: outcome [1] | outcome [2] | outcome [3] | Potency [4] | outcome [5] | outcome [20] | Potency [7] | outcome [9] | Potency [10] | Potency [11] | Potency [12] | Potency [17] | Potency [13] | Potency [14] | Potency [15] | outcome [18] | outcome [19] | outcome [16]

CC(C)(C)OC=O
inactive: outcome [1] | outcome [2] | outcome [3] | Potency [4] | outcome [5] | outcome [20] | Potency [7] | Potency [8] | outcome [9] | Potency [10] | Potency [11] | Potency [12] | Potency [17] | Potency [14] | Potency [15] | outcome [18] | outcome [16]

O=C(O)Cc1ccccc1Oc1ccc(Cl)cc1Cl
inactive: outcome [1] | outcome [2] | outcome [3] | Potency [4] | outcome [5] | max response [6] 4.29% | Potency [7] | outcome [9] | Potency [10] | Potency [12] | Potency [13] | Potency [15] | outcome [18] | outcome [19] | outcome [16]

O=S(=O)(O)c1cc(I)c(O)c2ncccc12
inactive: outcome [1] | outcome [2] | outcome [3] | Potency [4] | outcome [5] | Potency [7] | Potency [8] | outcome [9] | Potency [10] | Potency [11] | Potency [12] | Potency [17] | Potency [14] | Potency [15] | outcome [18] | outcome [19] | outcome [16]
